# ± gives the standard deviation of the averaged measurements.
# Test system: Listeria monocytogenes 10403S
# Assay: growth inhibition relative to ceftriaxone-alone control; higher = stronger potentiation of ceftriaxone growth inhibition
# Conditions: 10 µM; ceftriaxone 1 ug/ml; 12 h
# 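Also: End-point A600 read in BHI broth at 37 °C with 2% DMSO, inhibition computed as (1 − OD with compound plus ceftriaxone ÷ OD with ceftriaxone only) × 100.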
row,SMILES,growth inhibition [%]
1,COc1cc2c(Oc3ccc(NC(=O)C4(C(=O)Nc5ccc(F)cc5)CC4)cc3F)ccnc2cc1OCCCN1CCOCC1,80.2 ± 4.3
2,c1ccc(-c2n[nH]cc2-c2ccnc(-c3ccc(OCCN4CCOCC4)cc3)c2)nc1,-1.77 ± 9.5
3,Cc1ccc(C(=O)Nc2cccc(C(F)(F)F)c2)cc1Nc1nc(-c2cccnc2)nc2c1cnn2C,-1.9 ± 16
4,c1cnn2ncc(-c3ccnc(NCCCN4CCOCC4)n3)c2c1,-2.97 ± 0.54
5,Cc1[nH]c(/C=C2\C(=O)Nc3ccc(S(=O)(=O)N(C)c4cccc(Cl)c4)cc32)c(C)c1C(=O)N1CCN(C)CC1,51.3 ± 11
6,COC(=O)Nc1nc2cc(Oc3ccc(NC(=O)Nc4cccc(Br)c4)cc3)ccc2[nH]1,-0.0344 ± 20
7,C=CC(=O)Nc1ccc2ncnc(Nc3ccc(OCc4cccc(F)c4)c(Cl)c3)c2c1,17.47 ± 0.16
8,Cc1cc(-c2ccccn2)cc(C)c1/C=C/c1cncc(-c2nn[nH]n2)c1,-7.47 ± 9.6
9,CCn1cc(-c2ccnc3[nH]c(-c4cccc(CN(C)C)c4)cc23)c(-c2ccc(NC(=O)N(C)C)cc2)n1,26.7 ± 18
10,COc1cc2ncn(-c3cc(OCc4cccs4)c(C(N)=O)s3)c2cc1OC,-10.4 ± 16
11,N#Cc1c(NC(=O)CN2CCOCC2)sc2c1CCCC2,9.96 ± 12
12,C[S+]([O-])c1ccc(-c2nc(-c3ccc(F)cc3)c(-c3ccncc3)[nH]2)cc1 (stereo not given),28.4 ± 26
13,C=CC(=O)Nc1cccc(Oc2nc(Nc3ccc(N4CCN(C)CC4)cc3)ncc2Cl)c1,13.3 ± 3.3
14,Nc1nc(N)c2nc(-c3cccc(O)c3)c(-c3cccc(O)c3)nc2n1,63 ± 19
15,C[C@H](NC(=O)/C(C#N)=C/c1cccc(Br)n1)c1ccccc1,99 ± 0.21
